Many of the other results were omitted from the sample, so hits are more common in it than they were.
VDR inh – Inhibitors of the vitamin D receptor (VDR): qHTS. Vitamin D3 receptor (Homo sapiens), P11473. VDR-SRC2-3 peptide fluorescence polarization, 2 h. Potency, µM, for the others: max response, negative = inhibition, usual class: inhibitors. 400,000 tested, 0.93% active. AID 504847, 2011; note: % is set by controls: 0 for no effect and ±100 for the full control effect
Target sequence (P11473 whole entry, looked up): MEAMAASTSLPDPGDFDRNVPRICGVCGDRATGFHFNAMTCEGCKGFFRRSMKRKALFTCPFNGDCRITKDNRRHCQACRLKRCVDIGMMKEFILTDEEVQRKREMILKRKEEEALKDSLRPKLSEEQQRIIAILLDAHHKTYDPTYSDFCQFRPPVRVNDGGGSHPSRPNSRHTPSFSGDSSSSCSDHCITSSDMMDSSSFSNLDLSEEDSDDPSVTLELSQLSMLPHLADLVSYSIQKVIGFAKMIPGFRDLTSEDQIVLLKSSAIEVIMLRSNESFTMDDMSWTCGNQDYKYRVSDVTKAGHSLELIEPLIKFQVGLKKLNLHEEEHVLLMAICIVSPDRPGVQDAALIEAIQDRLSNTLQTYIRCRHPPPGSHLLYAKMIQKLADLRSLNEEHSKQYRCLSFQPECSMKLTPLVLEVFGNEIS
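Two reagent solutions held at 4 deg C in the dark were dispensed, compounds pinned at 23 nl, and the mixture incubated 2 h at room temperature. Read-out: fluorescence polarization of VDR–SRC2-3 peptide binding.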
ALOX12 inh – Primary qHTS assay for inhibitors of human arachidonate 12S-lipoxygenase (ALOX12): Round 2; Polyunsaturated fatty acid lipoxygenase ALOX12 (Homo sapiens), P18054; purified 12hLO, xylenol orange hydroperoxide absorbance; Potency, µM (doses to about 108 µM), without a hit: at the top dose activity change, negative = inhibition, actives largely listed as inhibitors; 580,000 tested, 1.1% active; AID 1671190, 2021; note: % is set by controls: 0 for no effect and ±100 for the full control effect
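Hydroperoxide product was detected by ferrous iron/xylenol orange as the 573 to 405 nm absorbance ratio. Arachidonic acid at 40 uM (final) was turned over for 30 min at room temperature by 150 nM human 12hLO, pH 7.0 Hepes buffer, after 15 min compound preincubation.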
Sfp inh – qHTS Assay for Inhibitors of Bacillus subtilis Sfp phosphopantetheinyl transferase (PPTase); 4'-phosphopantetheinyl transferase ffp (Bacillus subtilis), Q9F4F7; Biochemical Sfp PPTase activity, qHTS; Potency, µM, for inactives: largest response in the series, negative = inhibition, hits mostly inhibitors; 310,000 tested, 3.5% active; AID 1490, 2009;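 note: the enzyme is Sfp with the accession as filed and its product quenches rhodamine fluorescence; 0% = enzyme reaction without inhibitor and -100% = no enzyme wells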
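With Hepes-Na pH 7.6 buffer containing 10 mM MgCl2, Sfp (15 nM) modified BHQ-2-YbbR (12.5 uM) using rhodamine-CoA (5 uM). Two reads 30 minutes apart at 525/598 nm yielded each well's rate.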
GRP78 ERSR act – qHTS for Inducers of the Endoplasmic Reticulum Stress Response (ERSR) in Human Glioma: qHTS; U87-MG GRP78 promoter luciferase reporter, 16 h; Potency, µM, inactives show at the highest dose activation, most hits filed as activators; 420,000 tested, 0.02% active; note: series mostly up to about 76 µM; % of control where 0% means no effect; nearly all actives have a fitted effect of over 35% in size
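Stably transfected U87-MG human glioma cells carrying a GRP78-based luminescent sensor were seeded at 1000 cells/well, pin-dosed with compounds and incubated 16 h. Luciferase reagent was then added, and end-point luminescence was read after 10 min at room temperature.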
G9a block – qHTS Assay for Inhibitors of Histone Lysine Methyltransferase G9a; Histone-lysine N-methyltransferase EHMT2 (Homo sapiens), Q96KQ7; G9a H3K9 monomethylation, AlphaScreen, 2 h; Potency, µM (titrated, usually from 102 µM), inactives show at the highest dose activity, negative = inhibition, usual class: inhibitors; 350,000 tested, 8.8% active; AID 504332, 2011; note: % is set by controls: 0 for no effect and ±100 for the full control effect; nearly all actives have a fitted effect of over 75% in size
Target sequence (Q96KQ7 913-1193 limits assumed): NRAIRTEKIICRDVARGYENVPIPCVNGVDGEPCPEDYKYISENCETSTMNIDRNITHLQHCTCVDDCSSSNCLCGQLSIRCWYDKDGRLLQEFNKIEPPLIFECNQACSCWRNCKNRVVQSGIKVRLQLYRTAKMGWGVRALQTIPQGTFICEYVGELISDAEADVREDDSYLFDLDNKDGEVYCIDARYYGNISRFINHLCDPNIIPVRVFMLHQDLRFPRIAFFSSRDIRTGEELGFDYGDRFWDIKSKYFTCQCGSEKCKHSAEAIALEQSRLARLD
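AlphaScreen read-out: biotin-H3K9 peptide (500 nM) methylation by 20 nM enzyme with 20 uM SAM, 2 h at room temperature after 15 min compound preincubation; anti-monomethyl H3K9 antibody plus donor/acceptor beads, 10 min dark.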
* marks the source's active call; other numbers are inactive results; u = inconclusive; x = not tested or not shown; ! = not confirmed by another sample; [ ] = another dose, or the depositor's remark. Calls come from the whole dose curve; as a rule, active = well fitted curve in the direction sought with a large enough effect; inconclusive = small, poorly fitted or top-dose-only effect, or another doubt; inactive = no such curve, though single readings can be large; an effect the other way counts as inactive or inconclusive. Potency is the fitted concentration of half-maximal effect.

SMILES	VDR inh	ALOX12 inh	Sfp inh	GRP78 ERSR act	G9a block
CCCCC1CCC(C(=O)Nc2ccc(S(=O)(=O)Nc3nccs3)cc2)CC1 (centres undefined)	-2%	x	9%	-3%	45µM*
CCNC(=O)NC(=O)C(C)Sc1nnc(COc2ccccc2Cl)o1 (centres undefined)	-5%	448%	-13%	3%	18µM*
CC(C)N1C[C@@H]2C[C@H]1C(=O)N(Cc1ccc(OC(F)(F)F)cc1)c1ccccc1O2	x	37%[176 µM]	x	x	x
Cn1c(-c2ccc(F)cc2)cnc1NCc1ccc(C#N)cc1	8%	u	u	-6%	14µM*
Cc1ccccc1CNC(=O)Cc1n[nH]c(=O)c2ccccc12	x	1%	x	x	x
Cc1cc(=O)c2ccccc2n1CC(=O)O	x	-11%	x	x	x
Cc1ccc([N+](=O)[O-])cc1S(=O)(=O)N1CCC(C)CC1	2%	-18%	-1%	-1%	56µM*
COc1ccc(C(=S)N2CCOCC2)cc1OC(=O)c1cccc([N+](=O)[O-])c1	-6%	-17%	20%	-3%	-2%
COC(CNC(=O)C1CCN(c2ncnc3sc4c(c23)CCC4)CC1)OC	x	16%	x	x	x
Cc1ccc(NC(=O)C2=C(c3ccccc3)NC(=S)NC2c2ccc(Br)cc2)cc1 (centres undefined)	x	32µM*	x	x	x
Cc1ccc(S(=O)(=O)c2cc3c(=O)n4ccccc4nc3n(CCCN3CCOCC3)c2=N)cc1C	-8%	7%	-5%	-2%	12%
Cc1ccc(NC(=S)N/C(=N/S(=O)(=O)c2ccccc2)c2ccccc2)cc1	-5%	35µM*!	u	0%	13µM*
O=C1CN(C(=O)COc2ccc(F)cc2F)c2ccccc2N1	x	-33%	x	x	x
Cc1cccc(C2(c3cccc(C)c3)CC2C(=O)N/N=C/C=C/c2ccccc2)c1 (centres undefined)	x	1%	x	x	x
O=C(CC1C(=O)NCCN1Cc1ccc(F)cc1Cl)NCc1ccon1 (centres undefined)	15%	4%	18%	1%	32µM*
O=C(NC1CCCC1)C(c1ccncc1)N(C(=O)c1csnn1)C1CCCC1 (centres undefined)	1%	-11%	56µM*	-2%	-7%
CCOC(=O)NC1(Nc2cccc(Cl)c2)Oc2ccccc2O1	-19%	45µM*	u	2%	2µM*
CSc1ccc(/C=C(/C#N)C(=O)Nc2ccccc2Br)cc1	x	41%	x	x	x
O=C(O)c1ccc2cccc(O)c2n1	12%	-50%	2.8µM*	1%	x
Cc1cc2ccccc2n1CC(=O)NC1CCN(CC(N)=O)CC1	x	-21%	x	x	x
CN1Cc2ccc(Nc3ccccc3)nc2C(C)(C(=O)NCc2cccs2)C1 (centres undefined)	x	1%[176 µM]	x	x	x
CC(=O)Nc1ccc(SCc2ncc(-c3ccccc3)o2)cc1	-9%	-51%	-9%	-4%	50µM*
Nc1ccccc1Nc1c(F)c(F)nc(F)c1Cl	5%	-1%	6%	-2%	13µM*
O=C1c2cccc3cccc(c23)C(=O)N1c1ccc(O)cc1	-7%	-8%	50µM*	-5%	-14%
CCCNC(=O)C(=O)NCc1n[nH]c(=O)c2ccccc12	x	-9%	x	x	x
SMILES	VDR inh	ALOX12 inh	Sfp inh	GRP78 ERSR act	G9a block
COc1ccccc1/C=N/O	x	-29%	x	x	x
O=C1[C@@H]2[C@H](Cc3ccc(O)cc3)N[C@]3(C(=O)Nc4ccccc43)[C@@H]2C(=O)N1c1ccc(F)cc1	x	0%	13%	x	u
Cc1ccccc1C(=O)NC(NC(=O)c1ccccc1C)c1ccc(Br)cc1	x	13%	x	x	x
Clc1ccc(OCCCCN2CCCCC2)cc1	-9%	x	-20%	-2%	10µM*
COc1ccc(-c2coc3cc(OCC(=O)N4CCC(=O)CC4)ccc3c2=O)cc1	x	-23%	x	x	x
O=C(N/N=C/c1ccc(O)c(O)c1O)/C(=C/c1ccc([N+](=O)[O-])cc1)NC(=O)c1ccccc1	u	u	45µM*	-4%	1.6µM*
CC(=O)Nc1ccc(NC(=O)C(C)OC(=O)C2(c3ccc(F)cc3)CCCC2)cc1 (centres undefined)	-3%	0%	17%	1%	-33%
Cc1cc(C(=O)C(=O)O)c(C)n1-c1ccc(Cl)cc1	1%	-4%	19%	0%	5%[59 µM]
CCN(CC)CCC(c1ccc(OC)cc1)c1c(OC)cc(OC)c2c(C)cc(=O)oc12 (centres undefined)	-14%	x	-19%	-4%	x
Cc1ccc(NC(=O)CCC2CCCCC2)cc1	x	4%	x	x	x
Cc1ccc2[nH]c3c(NCc4ccco4)ncnc3c2c1	-1%	-16%	-10%	-1%	50µM*
CNCCC1Sc2ccccc2Oc2ccccc21 (centres undefined)	4%	u	-8%	-2%	10µM*
CN(C)c1ccc(/C=C(\NC(=O)c2ccccc2)C(=O)NCCN2CCOCC2)cc1	-28%	-27%	12%	-2%	71µM*
O=C(O)C1CCN(Cc2ccccn2)CC1	-1%	u	0%	-2%	25µM*
O=C(COc1ccc(Cl)cc1Br)Nc1ncn[nH]1	x	2%	x	x	x
Cc1csc(SC2=CS(=O)(=O)c3ccccc32)n1	x	0%	x	x	x
Cc1ccccc1NC(=O)CC1SC(=O)N(c2ccccc2)C1=O (centres undefined)	10%	0%	u	2%	u
Nc1ccc2nc(C(F)(F)F)[nH]c2c1	-4%	-17%	3%	2%	45µM*
O=c1cc(O)nc(SC23CC4CC(CC(C4)C2)C3)[nH]1	-6%	u	-11%	-5%	45µM*
CC(C)(C)Sc1ccc(N)nc1	-11%	u	-19%	-2%	50µM*
CC(C)c1ccc(S(=O)(=O)Nc2ccc(O)c(Sc3ncn[nH]3)c2)cc1	-7%	u	-1%	-3%	u
O=C(O)CNC(=O)/C(=C/c1ccco1)NC(=O)/C=C/c1ccccc1	-4%	-4%	56µM*	-3%	u
Cc1ccc(C(NC(=O)c2cc(=O)c3cc(C)ccc3o2)C2CC2)cc1 (centres undefined)	x	-54%	x	x	x
COc1cccc(C2NC(=S)NC3=C2CCc2ccccc23)c1 (centres undefined)	-20%	u	50µM*	-5%	7.9µM*
CC(=O)c1c(C)[nH]c(C(=O)NNC(=O)COc2cc(C)cc(C)c2)c1C	-9%	16%	x	1%	50µM*
COCCn1c(C)cc(C(=O)CSc2n[nH]c(N)n2)c1C	-4%	-16%	25µM*	-1%	u
CNC(=S)N(CCc1c(C)[nH]c2ccccc12)Cc1ccco1	4%	109%	13%	2%	50µM*
